Values without a mark were called inactive.
Columns and labels:
Test in all cases: log2 ratio of Biotin-Ahx-Ub-VS probe labelling (fragment/DMSO); higher = less target engagement (more negative = stronger competition), active = hit call of the paper (q ≤ 0.05, log2 ratio ≤ -1)
Conditions in all cases: compound concentration: 200 uM; treatment time: 3 h
OTUD6B = molecular target: T1, OTUD6B (UniProt Q8N6M0)
T1 sequence (whole entry): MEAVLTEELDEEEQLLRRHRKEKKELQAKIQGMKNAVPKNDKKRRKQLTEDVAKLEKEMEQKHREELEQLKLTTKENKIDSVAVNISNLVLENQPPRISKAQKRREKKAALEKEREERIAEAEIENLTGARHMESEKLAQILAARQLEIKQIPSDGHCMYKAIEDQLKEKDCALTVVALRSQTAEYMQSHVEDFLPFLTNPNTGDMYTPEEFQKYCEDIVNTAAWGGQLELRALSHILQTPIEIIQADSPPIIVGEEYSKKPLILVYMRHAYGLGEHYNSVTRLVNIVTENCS
Procedure, shortened: (§1)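 Triplicate samples of HEK293T lysate, 495 µg each, received fragment at 200 µM or vehicle for 3 h, followed by Biotin-Ahx-Ub-VS (0.5 µM final) for 1 h. After NeutrAvidin enrichment of labelled DUBs and LysC/trypsin digestion, peptides were run by diaPASEF LC-MS/MS. The values are average log2 fragment/vehicle ratios from global-median-normalised Spectronaut label-free quantities, tested by unpaired t-test on proteins having ≥2 unique peptides.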

OTUD7B = molecular target: T2, OTUD7B (UniProt Q6GQQ9)
T2 sequence (whole entry): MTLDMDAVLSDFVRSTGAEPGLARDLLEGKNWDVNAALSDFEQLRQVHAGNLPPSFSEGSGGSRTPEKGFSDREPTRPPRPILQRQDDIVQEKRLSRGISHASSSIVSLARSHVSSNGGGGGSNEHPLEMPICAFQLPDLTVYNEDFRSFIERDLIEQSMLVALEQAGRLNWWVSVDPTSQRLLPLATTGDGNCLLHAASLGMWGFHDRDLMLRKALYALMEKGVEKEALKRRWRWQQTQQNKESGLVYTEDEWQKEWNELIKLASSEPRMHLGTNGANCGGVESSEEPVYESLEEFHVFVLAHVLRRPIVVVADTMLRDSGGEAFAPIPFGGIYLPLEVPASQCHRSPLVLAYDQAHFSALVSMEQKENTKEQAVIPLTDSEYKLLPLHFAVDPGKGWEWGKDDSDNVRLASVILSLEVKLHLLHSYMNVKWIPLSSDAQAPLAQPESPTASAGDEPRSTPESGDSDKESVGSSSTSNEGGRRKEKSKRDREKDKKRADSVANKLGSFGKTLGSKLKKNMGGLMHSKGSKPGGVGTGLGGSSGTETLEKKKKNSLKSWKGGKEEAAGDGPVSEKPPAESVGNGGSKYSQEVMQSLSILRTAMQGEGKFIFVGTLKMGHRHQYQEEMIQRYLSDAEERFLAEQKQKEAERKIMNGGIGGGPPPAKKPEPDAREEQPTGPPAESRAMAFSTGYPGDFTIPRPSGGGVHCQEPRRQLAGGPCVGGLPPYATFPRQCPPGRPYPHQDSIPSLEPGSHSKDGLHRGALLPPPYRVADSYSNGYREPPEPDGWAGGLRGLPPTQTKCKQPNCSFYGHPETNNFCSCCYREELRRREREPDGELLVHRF
Procedure, shortened: as §1

PRPF8 = PRPF8 (UniProt Q6P2Q9)
Procedure, shortened: as §1

PSMD7 = molecular target: T3, PSMD7 (UniProt P51665)
T3 sequence (whole entry): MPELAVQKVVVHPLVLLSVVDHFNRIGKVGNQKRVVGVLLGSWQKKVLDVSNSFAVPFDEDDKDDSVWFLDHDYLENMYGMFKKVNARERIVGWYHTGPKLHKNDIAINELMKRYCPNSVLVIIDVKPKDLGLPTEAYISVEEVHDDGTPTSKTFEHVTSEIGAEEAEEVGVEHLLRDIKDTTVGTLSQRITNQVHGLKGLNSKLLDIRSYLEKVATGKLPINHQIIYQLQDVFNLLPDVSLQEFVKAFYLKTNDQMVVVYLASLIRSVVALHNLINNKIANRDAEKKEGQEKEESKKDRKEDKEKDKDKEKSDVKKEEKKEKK
Procedure, shortened: as §1

UCHL1 = UCHL1 (UniProt P09936)
Procedure, shortened: as §1

UCHL3 = molecular target: T4, UCHL3 (UniProt P15374)
T4 sequence (whole entry): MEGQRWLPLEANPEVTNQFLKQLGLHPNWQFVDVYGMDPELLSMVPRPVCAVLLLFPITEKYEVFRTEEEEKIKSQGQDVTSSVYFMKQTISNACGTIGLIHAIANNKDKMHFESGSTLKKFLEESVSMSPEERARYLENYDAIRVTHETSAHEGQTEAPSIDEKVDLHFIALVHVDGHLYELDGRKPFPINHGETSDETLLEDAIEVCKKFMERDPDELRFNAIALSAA
Procedure, shortened: as §1

UCHL5 = molecular target: T5, UCHL5 (UniProt Q9Y5K5)
T5 sequence (whole entry): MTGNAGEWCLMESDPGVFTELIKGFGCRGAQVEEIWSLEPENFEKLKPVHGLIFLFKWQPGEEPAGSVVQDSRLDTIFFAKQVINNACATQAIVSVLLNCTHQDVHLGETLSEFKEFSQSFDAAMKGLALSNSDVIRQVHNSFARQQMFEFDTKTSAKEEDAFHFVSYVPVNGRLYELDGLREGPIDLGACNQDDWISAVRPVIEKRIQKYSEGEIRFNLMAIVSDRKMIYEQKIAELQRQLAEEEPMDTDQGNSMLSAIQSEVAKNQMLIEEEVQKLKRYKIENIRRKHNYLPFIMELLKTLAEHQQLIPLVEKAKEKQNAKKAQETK
Procedure, shortened: as §1

USP10 = USP10 (UniProt Q14694)
Procedure, shortened: as §1

USP15 = molecular target: T6, USP15 (UniProt Q9Y4E8)
T6 sequence (whole entry): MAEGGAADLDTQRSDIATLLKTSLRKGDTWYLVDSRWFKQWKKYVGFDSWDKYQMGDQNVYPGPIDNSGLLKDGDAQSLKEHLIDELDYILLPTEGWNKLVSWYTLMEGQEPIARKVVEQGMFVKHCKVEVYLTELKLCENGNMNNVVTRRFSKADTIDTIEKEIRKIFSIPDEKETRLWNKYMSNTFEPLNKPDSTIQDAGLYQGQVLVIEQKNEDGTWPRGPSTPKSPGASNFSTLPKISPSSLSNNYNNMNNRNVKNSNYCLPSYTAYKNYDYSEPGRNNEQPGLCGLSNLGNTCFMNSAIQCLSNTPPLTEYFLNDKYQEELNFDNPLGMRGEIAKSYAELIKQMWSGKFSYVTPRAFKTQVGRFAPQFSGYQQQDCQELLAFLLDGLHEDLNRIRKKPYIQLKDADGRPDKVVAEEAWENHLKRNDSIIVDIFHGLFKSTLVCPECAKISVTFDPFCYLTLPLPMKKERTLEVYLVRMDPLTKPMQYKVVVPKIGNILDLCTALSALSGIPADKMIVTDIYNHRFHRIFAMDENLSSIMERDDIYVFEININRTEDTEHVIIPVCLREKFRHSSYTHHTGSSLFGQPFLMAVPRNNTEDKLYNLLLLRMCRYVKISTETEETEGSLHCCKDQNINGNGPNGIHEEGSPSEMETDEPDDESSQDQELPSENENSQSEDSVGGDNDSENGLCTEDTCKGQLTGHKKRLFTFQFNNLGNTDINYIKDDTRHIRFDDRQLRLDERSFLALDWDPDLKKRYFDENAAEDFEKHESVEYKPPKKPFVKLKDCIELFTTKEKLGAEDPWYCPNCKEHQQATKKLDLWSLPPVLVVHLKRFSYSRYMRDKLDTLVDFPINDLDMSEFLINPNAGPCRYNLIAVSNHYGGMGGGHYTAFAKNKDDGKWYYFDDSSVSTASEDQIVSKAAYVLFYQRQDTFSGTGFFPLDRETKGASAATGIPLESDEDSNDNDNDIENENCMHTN
Procedure, shortened: as §1

USP16 = USP16 (UniProt Q9Y5T5)
Procedure, shortened: as §1

Chain of USP10 (Q14694 whole entry): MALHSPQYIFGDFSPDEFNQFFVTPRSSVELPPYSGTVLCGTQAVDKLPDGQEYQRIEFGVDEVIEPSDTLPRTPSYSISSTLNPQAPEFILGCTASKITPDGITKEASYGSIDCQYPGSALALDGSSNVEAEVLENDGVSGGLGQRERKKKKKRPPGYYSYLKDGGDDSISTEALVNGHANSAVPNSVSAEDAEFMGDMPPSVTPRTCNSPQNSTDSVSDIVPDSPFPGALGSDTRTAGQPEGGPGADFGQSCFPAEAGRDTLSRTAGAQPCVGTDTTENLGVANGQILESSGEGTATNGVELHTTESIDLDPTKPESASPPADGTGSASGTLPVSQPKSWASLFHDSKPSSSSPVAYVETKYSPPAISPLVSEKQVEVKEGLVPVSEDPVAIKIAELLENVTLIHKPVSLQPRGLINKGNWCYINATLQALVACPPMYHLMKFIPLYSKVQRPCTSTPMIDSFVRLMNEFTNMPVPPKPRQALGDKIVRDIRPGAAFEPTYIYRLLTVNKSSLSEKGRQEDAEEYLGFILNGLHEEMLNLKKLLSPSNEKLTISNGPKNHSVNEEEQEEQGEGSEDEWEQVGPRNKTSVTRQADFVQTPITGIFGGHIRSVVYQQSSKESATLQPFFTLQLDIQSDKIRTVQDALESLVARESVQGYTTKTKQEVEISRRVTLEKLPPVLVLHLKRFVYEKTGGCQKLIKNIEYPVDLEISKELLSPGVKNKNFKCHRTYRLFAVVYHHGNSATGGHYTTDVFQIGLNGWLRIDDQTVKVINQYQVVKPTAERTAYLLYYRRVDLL
Chain of UCHL1 (P09936 whole entry, looked up): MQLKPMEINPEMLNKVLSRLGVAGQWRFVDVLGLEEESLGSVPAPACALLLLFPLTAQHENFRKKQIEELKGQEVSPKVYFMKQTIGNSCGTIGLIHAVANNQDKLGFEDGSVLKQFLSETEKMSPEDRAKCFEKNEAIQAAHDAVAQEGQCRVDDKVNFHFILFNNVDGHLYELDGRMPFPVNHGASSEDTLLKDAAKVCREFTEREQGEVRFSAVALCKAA
Chain of USP16 (Q9Y5T5 whole entry, looked up): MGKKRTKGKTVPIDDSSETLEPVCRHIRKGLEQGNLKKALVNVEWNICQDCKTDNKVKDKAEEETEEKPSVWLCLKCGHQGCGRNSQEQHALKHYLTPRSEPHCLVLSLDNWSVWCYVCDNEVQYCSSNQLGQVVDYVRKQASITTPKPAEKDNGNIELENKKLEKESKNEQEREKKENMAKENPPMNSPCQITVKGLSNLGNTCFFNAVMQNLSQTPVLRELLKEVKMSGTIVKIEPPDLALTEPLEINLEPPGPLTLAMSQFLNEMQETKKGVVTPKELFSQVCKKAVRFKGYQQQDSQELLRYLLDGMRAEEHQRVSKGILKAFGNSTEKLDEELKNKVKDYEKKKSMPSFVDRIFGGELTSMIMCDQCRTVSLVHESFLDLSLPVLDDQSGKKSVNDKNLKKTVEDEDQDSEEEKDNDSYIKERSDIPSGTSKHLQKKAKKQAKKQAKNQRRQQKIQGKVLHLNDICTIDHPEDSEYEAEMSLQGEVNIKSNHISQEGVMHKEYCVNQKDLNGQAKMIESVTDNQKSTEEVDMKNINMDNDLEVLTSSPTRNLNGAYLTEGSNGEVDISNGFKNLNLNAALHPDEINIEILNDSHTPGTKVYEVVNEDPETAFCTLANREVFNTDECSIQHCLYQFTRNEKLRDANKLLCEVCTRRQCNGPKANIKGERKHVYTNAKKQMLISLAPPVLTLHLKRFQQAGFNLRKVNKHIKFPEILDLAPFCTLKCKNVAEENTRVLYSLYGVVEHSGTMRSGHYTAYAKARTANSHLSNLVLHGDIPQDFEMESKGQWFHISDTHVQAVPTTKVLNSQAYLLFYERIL

With `Cl.Cn1nccc1C(NC(=O)CCl)c1ccccc1` (stereo not given) the “log2 ratio of Biotin-Ahx-Ub-VS probe labelling” value (“log2 ratio” for short) (OTUD6B) was -0.147, the “log2 ratio” value (OTUD7B) was -0.872 and the “log2 ratio” value (PRPF8) was 0.0203. For the same compound, the “log2 ratio” value (PSMD7) was -0.597, the “log2 ratio” value (UCHL1) was -1.03 (active) and the “log2 ratio” value (UCHL3) was 0.209. For the same compound, the “log2 ratio” value (UCHL5) was -0.353, the “log2 ratio” value (USP10) was -0.0201 and the “log2 ratio” value (USP15) was -0.218. For the same compound, the “log2 ratio” value (USP16) was -0.0928.

— the supplement of paper PMC11732987, “Enantioselective OTUD7B fragment discovery through chemoproteomics screening and high-throughput optimisation” (Communications Chemistry, 2025)
